Assay outcomes deposited in PubChem BioAssay by National Center for Advancing Translational Sciences (NCATS).
ALOX12 inh: ALOX12 (human) lipoxygenase inhibition; P18054; Potency, µM (top dose mostly 108 µM), usual class: inhibitors; 1.1% of 580,000 active; purified 12hLO, xylenol orange hydroperoxide absorbance; AID 1671190
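Purified human 12hLO at 150 nM in 25 mM Hepes, 0.01% Triton X-100, pH 7.0, preincubated 15 min at room temperature with compound. Reaction started with 40 uM arachidonic acid, 30 min at room temperature. Hydroperoxide measured by Fe-xylenol orange, 573/405 nm absorbance ratio.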
PLK1 PBD block: PLK1 (human) polo-box domain binding inhibition; P53350; Potency, µM, usual class: inhibitors; AID 720504; Plk1 PBD binding of FITC phosphopeptide, fluorescence polarization; 2.8% of 360,000 active; also: series mostly up to about 57 µM; nearly all actives have a fitted effect of over 65% in size
G9a block: inhibitors of human histone lysine methyltransferase G9a | Q96KQ7 | G9a H3K9 monomethylation, AlphaScreen, 2 h | Potency, µM (top dose mostly 102 µM), usual class: inhibitors | 8.8% of 350,000 active | AID 504332; also: nearly all actives have a fitted effect of over 75% in size
Target sequence (Q96KQ7 913-1193 limits assumed): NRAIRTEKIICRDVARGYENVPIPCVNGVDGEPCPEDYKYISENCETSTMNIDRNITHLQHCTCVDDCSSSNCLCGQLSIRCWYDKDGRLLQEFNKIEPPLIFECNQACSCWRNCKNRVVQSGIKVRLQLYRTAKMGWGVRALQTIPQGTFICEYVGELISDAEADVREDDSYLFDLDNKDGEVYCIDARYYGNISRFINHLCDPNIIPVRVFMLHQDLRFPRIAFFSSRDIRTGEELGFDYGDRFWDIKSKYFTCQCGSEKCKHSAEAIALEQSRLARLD
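Enzyme 20 nM + cpd, 15 min RT; add b-H3K9 pep 500 nM / SAM 20 uM; 2 h RT; anti-H3K9me1 Ab 0.5 ug/mL + SA donor / anti-rabbit acceptor beads 20 ug/mL each, 10 min; AlphaScreen read.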
HP1b binding inh: blocks HP1-beta chromodomain binding to methylated histone tails | Potency, µM (titrated, usually from 114 µM), hits mostly inhibitors | AlphaScreen HP1-beta / biotin-H3K9me3 peptide binding | 0.56% of 390,000 active | AID 540317; also: nearly all actives have a fitted effect of over 70% in size
Target sequence (P83916 whole entry, looked up): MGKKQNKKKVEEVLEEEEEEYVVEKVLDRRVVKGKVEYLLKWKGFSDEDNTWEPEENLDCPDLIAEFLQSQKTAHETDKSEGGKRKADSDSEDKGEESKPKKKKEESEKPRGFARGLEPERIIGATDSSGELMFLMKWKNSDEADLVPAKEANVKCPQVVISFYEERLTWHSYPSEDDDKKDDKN
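AlphaScreen: HP1-beta (50 nM) preformed 30 min with biotin-H3(1-18)K9me3 peptide (50 nM) in PBS pH 7.4, 0.01% Tween-20. Compound added for 30 min at RT, then streptavidin donor/nickel chelate acceptor beads (10 ug/mL) for 30 min.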
JMJD2A Tudor: JMJD2A Tudor domain (human) inhibition | O75164 | AlphaScreen JMJD2A-Tudor / H3K4me3 peptide binding | Potency, µM (titrated, usually from 114 µM), hits mostly inhibitors | 4.4% of 390,000 active; also: nearly all actives have a fitted effect of over 50% in size
BAZ2B block: inhibitors of human BAZ2B bromodomain; AlphaScreen BAZ2B-H3K14Ac peptide displacement; Potency, µM (highest dose often 114 µM), actives largely listed as inhibitors; 4.4% of 360,000 active; also: nearly all actives have a fitted effect of over 60% in size
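BAZ2B (50 nM) with biotin-H3(5-23)K14Ac peptide (50 nM) in PBS pH 7.4, 0.01% Tween-20, preformed 30 min, then compound 30 min at room temperature; top concentration 110uM. AlphaScreen streptavidin donor/nickel chelate acceptor beads (10 ug/mL final), 20 min dark, signal read.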
Of the large screens only hits and unclear results are named; the others gave an inactive call; ! = repeats disagree. Sampled rows, rich in hits. Any-hit rate of the full collection: about 9%. Calls follow the shape of the dose curve; as a rule, active = well fitted curve in the direction sought with a large enough effect; inconclusive = small, poorly fitted or top-dose-only effect, or another doubt; inactive = no such curve, though single readings can be large; an effect the other way counts as inactive or inconclusive.

Cc1nnsc1C(=O)N1CCCC(N2CCN(c3cccc(C(F)(F)F)c3)CC2)C1 (configuration not stated)	none
COc1ccc(NCc2cc(=O)[nH]c3ccccc23)cc1	ALOX12 inh inconclusive, G9a block inconclusive, JMJD2A Tudor inconclusive, BAZ2B block 79µM
CCOc1ccc(C(c2c(C)[nH]n(-c3ccccc3)c2=O)c2c(C)[nH]n(-c3ccccc3)c2=O)cc1OC	ALOX12 inh 50µM, G9a block 8.9µM, HP1b binding inh inconclusive, JMJD2A Tudor inconclusive, BAZ2B block inconclusive (no result: PLK1 PBD block)
Nc1nnnn1Cc1nnc(SCc2c(F)cccc2Cl)n1-c1ccccc1	none (no result: PLK1 PBD block, G9a block, HP1b binding inh, JMJD2A Tudor, BAZ2B block)
OCC[C@@H]1C[C@H](O)[C@@H](O)[C@@]2(CCCc3ccccc3O2)O1	G9a block 28µM
O=C1OCc2nc3cc4c(cc3c(-c3ccc(F)cc3)c21)OCO4	PLK1 PBD block 24µM
Cc1noc(C)c1C(=O)Nc1nc2ccc(F)cc2s1	none
O=C(COc1ccc(Br)cc1Cl)NC1CCN(Cc2ccccc2)CC1	none
Cc1ccc(N(CC(=O)N/N=C/c2cccs2)S(C)(=O)=O)cc1Cl	none
COc1ccc(C2c3c(ncn(CCCO)c3=N)Oc3ccc4ccccc4c32)cc1OC (configuration not stated)	ALOX12 inh inconclusive, G9a block inconclusive, BAZ2B block inconclusive
CCOc1ccccc1Oc1c(C)oc2cc(OC(=O)C(C)C)ccc2c1=O	none (no result: PLK1 PBD block, G9a block, HP1b binding inh, JMJD2A Tudor, BAZ2B block)
CN(C(=O)c1cc2nc(-c3ccco3)cc(C(F)(F)F)n2n1)C1CCCCC1	G9a block 56µM
CCOC(=O)N1CCN(C(=O)CSc2ccc3nnc(-c4cccnc4)n3n2)CC1	none
COCCN(C(=O)c1snc(C(N)=O)c1N)C(C(=O)NC1CCCCC1)c1cc(OC)c(OC)c(OC)c1 (configuration not stated)	none
NC(c1ccccc1)c1ccncc1 (configuration not stated)	ALOX12 inh inconclusive, G9a block 44.7µM, BAZ2B block inconclusive
O=C(COC(=O)Cn1cnc2ccccc2c1=O)NCCC1=CCCCC1	G9a block 11.2µM
O=C1CN(S(=O)(=O)c2ccccc2Cl)CCN1	PLK1 PBD block 15µM
Cc1ccc(OCCC(=O)OCC(=O)N2CCN(S(=O)(=O)c3ccc(Cl)cc3)CC2)cc1	none
CCOC(=O)c1ccccc1NC(=O)CSc1nc2ccccc2o1	none
CN(CCCC(=O)O)c1ccc(N=Nc2ccc([N+](=O)[O-])cc2)cc1	HP1b binding inh 11.2µM, JMJD2A Tudor 22.4µM (no result: G9a block, BAZ2B block)
CCOc1ccccc1Nc1nnc(SCC(=O)Nc2ccc3[nH]c(=O)[nH]c3c2)s1	none
CC(C)CCNC(=O)CCC(=O)N1Cc2ccccc2Oc2ncccc21	none (no result: PLK1 PBD block)
COc1ccc(/C=N/n2cnc3c([nH]c4ccc(F)cc43)c2=O)cc1CN1CCCC1	G9a block 40µM, HP1b binding inh inconclusive
CCOc1ccccc1C(=O)Nc1cc(-c2nc3cccnc3s2)ccc1C	G9a block 10µM, JMJD2A Tudor inconclusive, BAZ2B block 32µM (no result: PLK1 PBD block)
CCOC(=O)c1ccc(NC(=O)NCCc2ccccc2OC)cc1	none
CC(=O)n1cc(Nc2ccccc2C(=O)O)c2ccccc21	ALOX12 inh inconclusive, G9a block 40µM
CCOc1ccc(/C(O)=C2/C(=O)C(=O)N(CCOCCO)C2c2cccnc2)cc1 (configuration not stated)	ALOX12 inh inconclusive, JMJD2A Tudor 79µM (no result: G9a block)
O=C(COC(=O)c1ccccn1)Nc1cc(Cl)ccc1Cl	ALOX12 inh inconclusive, BAZ2B block inconclusive
O=c1oc2cc(OCc3ccc([N+](=O)[O-])cc3)ccc2c2c1CCCC2	none
CCOC(=O)N1CCN(C(=O)COC(=O)CNC(=O)c2ccc(C)cc2)CC1	none
O=C(Nc1cccc2ncccc12)c1ccc2ccccc2c1	ALOX12 inh 11µM (no result: PLK1 PBD block, G9a block, HP1b binding inh, JMJD2A Tudor, BAZ2B block)
N#CC1=C(N)OC2=C(C(=O)CCC2)C1c1ccccc1 (configuration not stated)	none (no result: BAZ2B block)
CCOc1ccc(Cc2n[nH]c(=S)n2N)cc1	ALOX12 inh inconclusive, PLK1 PBD block inconclusive, G9a block inconclusive, HP1b binding inh inconclusive, JMJD2A Tudor 8.9µM
COC(=O)c1ccc(NC(=O)Cn2c(C)cc3nc4n(c(=O)c32)CCC4)cc1	none (no result: PLK1 PBD block, G9a block, HP1b binding inh, JMJD2A Tudor, BAZ2B block)
CN(C(=O)Cn1c(Cl)nc2c1c(=O)n(C)c(=O)n2C)C1CCS(=O)(=O)C1 (configuration not stated)	ALOX12 inh inconclusive, G9a block 56.2µM
Clc1ccc(-n2nnnc2-c2ccno2)cc1	none (no result: G9a block)
N/C(=N\OC(=O)Cc1ccccc1[N+](=O)[O-])c1ccncc1	none
CN(C)c1ccc(/C=C2\CCCc3c2nc2ccccc2c3C(=O)O)cc1	G9a block 40µM
O=C1c2ccccc2C2=Nc3ccccc3SC(c3ccc(Cl)cc3)C12 (configuration not stated)	G9a block 11.2µM, HP1b binding inh inconclusive, JMJD2A Tudor inconclusive, BAZ2B block 10µM
O=C(Nc1ccc(N2CCC(c3ccccc3)C2)c(C(=O)O)c1)c1ccc(Cl)cc1 (configuration not stated)	ALOX12 inh inconclusive, G9a block 10µM, JMJD2A Tudor inconclusive (no result: PLK1 PBD block)
Cc1nn(-c2ccccc2)nc1C(=O)c1c(C)[nH]n(-c2ccccc2)c1=O	none (no result: G9a block)
CC(C)C(=O)Nc1ccc(C(=O)N/N=C/c2cc(Br)cc(Br)c2O)cc1	JMJD2A Tudor inconclusive, BAZ2B block 7.9µM (no result: G9a block)
CC(=O)N(C(C)=O)N1C(=O)/C(=C/c2ccc(Cl)cc2)SC1=S	PLK1 PBD block 5.3µM, G9a block 14µM, HP1b binding inh 10µM, JMJD2A Tudor 11µM, BAZ2B block 28µM (no result: ALOX12 inh)
O=C(CCCOc1ccc(Cl)cc1Cl)NCCCn1ccnc1	none (no result: G9a block)
Cc1ccc(NC2=C/C(=N\S(=O)(=O)c3cccs3)c3ccccc3C2=O)c(C)c1	G9a block 7.94µM, HP1b binding inh 5.62µM, JMJD2A Tudor 4.47µM, BAZ2B block 3.55µM (no result: ALOX12 inh)
NC(=O)c1ccc(-n2c(CCC(=O)O)ccc2-c2cccs2)cc1	G9a block 28µM, HP1b binding inh inconclusive
Cc1ccc(S(=O)(=O)N2CCN(C3CCN(CCC(C)C)C3=O)CC2)cc1F (configuration not stated)	none (no result: PLK1 PBD block, G9a block, HP1b binding inh, JMJD2A Tudor, BAZ2B block)
C/C(CC1(O)C(=O)Nc2ccccc21)=N\O (configuration not stated)	none
CCOC(=O)/C(N=Nc1sc(C(=O)OCC)c(C)c1C(=O)OCC)=C(\C)O	none (no result: ALOX12 inh, PLK1 PBD block, HP1b binding inh, JMJD2A Tudor)
COc1cccc(Oc2ccc(OC)cc2C(=O)O)c1	ALOX12 inh inconclusive, JMJD2A Tudor 25µM (no result: G9a block)
Fc1ccc(CN2CCSCC2)cc1Br	ALOX12 inh inconclusive, G9a block 8.91µM, HP1b binding inh inconclusive, JMJD2A Tudor 3.16µM, BAZ2B block 50.1µM
CC(Sc1nc(-c2ccccc2)cc(C(F)(F)F)n1)C(=O)N1CCCC1 (configuration not stated)	none
Cn1c(=O)c2c(nc(NN=C3CCCC3)n2C)n(C)c1=O	ALOX12 inh inconclusive, G9a block 40µM, BAZ2B block inconclusive
COc1cc(NC(=O)c2cc(=O)c3ccccc3o2)cc(OC)c1	none (no result: PLK1 PBD block, G9a block, HP1b binding inh, JMJD2A Tudor, BAZ2B block)
